We go through 58 compounds from PubChem BioAssay AID602229 (The Scripps Research Institute Molecular Screening Center, 2012).

Molecules are shown by their SMILES. Screen size: about 360,000 compounds; about 1,300 (0.36%) were called active.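 Rule for the calls: active = inhibition above the mean of all tested compounds plus 3 SD (cut at about 70% in these data); inactive = the rest.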 This excerpt belongs to a sample that is enriched for actives.

The assay deals with Photoreceptor-specific nuclear receptor (Homo sapiens) (UniProt Q9Y5X4). In words: NCOR release from NR2E3 in cells – cell-based, luminescence, CHO-S, Gal4-NCOR/VP16-NR2E3, primary screen (AID 602229).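 Note: 0% = DMSO with NR2E3 transfected cells and 100% = cells lacking NR2E3 construct; higher means lower luciferase signal from less NR2E3 corepressor binding.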 To be noted: CHO-S Gal4-NCOR/VP16-NR2E3 two-hybrid, luciferase; at 3.98 µM; stronger effect = higher value.
Photoreceptor-specific nuclear receptor (Homo sapiens), sequence (Q9Y5X4 whole entry, looked up, the tested form may be a part): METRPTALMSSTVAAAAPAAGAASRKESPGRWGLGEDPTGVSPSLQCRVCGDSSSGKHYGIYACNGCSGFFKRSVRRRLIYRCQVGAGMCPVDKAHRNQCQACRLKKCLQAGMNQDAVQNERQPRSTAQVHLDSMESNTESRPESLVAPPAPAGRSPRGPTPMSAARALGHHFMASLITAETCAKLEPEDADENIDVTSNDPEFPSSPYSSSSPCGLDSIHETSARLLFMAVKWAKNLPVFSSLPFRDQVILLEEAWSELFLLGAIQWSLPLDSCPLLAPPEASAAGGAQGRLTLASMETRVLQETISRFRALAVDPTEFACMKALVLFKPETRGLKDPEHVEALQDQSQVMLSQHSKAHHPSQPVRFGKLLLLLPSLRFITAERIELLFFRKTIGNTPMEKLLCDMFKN
On to `Cc1c(C(=O)N(Cc2ccccc2)Cc2cccnc2)cnn1-c1ccc(F)cc1`, for which the inhibition of corepressor binding is 0.5% (inactive). In the case of `COc1ccc(C(=O)NC2CCCc3c2cnn3-c2cccc(C)c2C)c(OC)n1` (stereo not drawn) it was 91.3% (active); in that of `CCOC(=O)C(CO)NC(=O)C1(NC(C)=O)CCCC1` (stereo not drawn), -34.7% (inactive); in that of `O=C(C1CCCO1)N(Cc1ccccc1)c1ccccc1` (stereo not drawn), -3.43% (inactive). Regarding `O=S(=O)(Nc1ccc(-c2ccc(N3CCOCC3)nn2)cc1)c1cc(Cl)ccc1Cl`, the inhibition of corepressor binding is -41.5% (inactive). In the case of `CC(=O)Nc1ccc(S(=O)(=O)NNC(=O)CCc2ccccc2)cc1` it was -9.18% (inactive). `COc1cc(CC(=O)Nc2nc(-c3ccc(F)c(F)c3)cs2)cc(OC)c1OC`: the inhibition of corepressor binding was 103% (active).

For the compound `O=S(=O)(Nc1ccc(Oc2ncccn2)c(Cl)c1)c1ccc(F)cc1`, the inhibition of corepressor binding was -0.77% (inactive). In the case of `COc1ccc(F)cc1S(=O)(=O)N1CCCCC1` it was 4.16% (inactive); in that of `Nc1[nH]c(C(=O)c2ccccc2)c(-c2ccncc2)c1C(=O)NCc1cccc2ccccc12`, 3.22% (inactive).

In the case of `C/C(=N/NC(=S)Nc1ccccc1)c1ccc2c(c1)OCO2`, the inhibition of corepressor binding was -32% (inactive).

In the case of `CC(C(=O)N1CCOCC1)N1c2cccc3cccc(c23)S1(=O)=O` (stereo not drawn), the inhibition of corepressor binding is -0.03% (inactive). In the case of `CN(CC(=O)NCCN1CCOCC1)S(=O)(=O)c1ccc(F)cc1` it was -42.2% (inactive); in that of `Cc1ccc(NC(=O)c2sccc2C)cc1[N+](=O)[O-]`, -86.2% (inactive). In the case of `CCCN(CC(=O)Nc1ccc(OC)c(OC)c1)CC(=O)Nc1ccc(F)c(F)c1F` it was -8.16% (inactive); in that of `O=C(c1ccc(N2CCCC2=O)cc1)N1CCN(c2ccc(C(F)(F)F)cc2[N+](=O)[O-])CC1`, 82.8% (active); in that of `C=CCn1c(SCC(=O)c2ccc(Br)cc2)nnc1C(C)NC(=O)Cc1ccc(OC)cc1` (stereo not drawn), 22.7% (inactive). In the case of `Cc1csc(NC(=O)CSc2ccc(-c3ccc(F)cc3)nn2)n1` it was 11.9% (inactive); in that of `CN(C)C1CN(Cc2cn(Cc3ccccc3)nn2)S(=O)(=O)C1` (stereo not drawn), -4.65% (inactive).

Take `COc1ccccc1OCCNC(=O)CCNC(=O)c1ccccc1Cl`: the inhibition of corepressor binding is -15.5% (inactive). Turning to `CC(=O)N1CCCc2cc(S(=O)(=O)N3CCCC(C(=O)N4CCN(c5cccc(Cl)c5)CC4)C3)ccc21` (stereo not drawn), the inhibition of corepressor binding was 97.5% (active).

As for `O=C(CN1CCC(NC(=O)C2CC2)CC1)Nc1ccccc1[N+](=O)[O-]`, the inhibition of corepressor binding is -17.5% (inactive).

As to `CCCCCCCCCCCCC(NC(C)=O)(C(=O)OCC)C(=O)OCC`, the inhibition of corepressor binding was 34.1% (inactive).

For `Cc1ccc(S(=O)(=O)N2CCN(Cc3cccc(C)c3O)CC2)cc1`, the inhibition of corepressor binding is 4.5% (inactive). For `COCCNc1nc(-n2nc(C)cc2C)nc2sc3c(c12)CCCC3`, the inhibition of corepressor binding is 91.3% (active). In the case of `CS(=O)(=O)Nc1ccccc1N=C(c1ccccc1)c1ccccc1` it was 7.7% (inactive); in that of `O=C(C1CCC1)N1CCc2cc(S(=O)(=O)NCc3cccnc3)ccc21`, 10% (inactive). With `CCOC(=O)N1CCN(C(=O)C2CCCN(c3ncnc4c3sc3cccc(F)c34)C2)CC1` (stereo not drawn), the inhibition of corepressor binding is -2.23% (inactive).

For the compound `CC(C)N=C1CCCC1C(=S)SSC(=S)C1CCCC1=NC(C)C` (stereo not drawn), the inhibition of corepressor binding was 82.3% (active). In the case of `COc1cccc(N2CCN(C(=O)C3CCCN(S(=O)(=O)c4cnc[nH]4)C3)CC2)c1` (stereo not drawn) it was -11% (inactive). In the case of `CCOc1ccc(S(=O)(=O)n2ccnc2)c2ccccc12` it was 17.1% (inactive); in that of `COC(=O)c1cc(S(=O)(=O)NCC2CCN(Cc3ccc(Cl)cc3)CC2)cn1C`, 16.9% (inactive). In the case of `Cc1ccc(C)c(S(=O)(=O)N2CCN(c3ncnc4sccc34)CC2)c1` it was 85.8% (active). With `CCCCn1nnnc1C(c1ccccc1)N1CCN(c2ccccc2OC)CC1` (stereo not drawn), the inhibition of corepressor binding was -15.1% (inactive). In the case of `CCn1nc(C)c(CN2CCN(Cc3ccc(OC)c(C)c3C)C(CCO)C2)c1C` (stereo not drawn), the inhibition of corepressor binding is -29.8% (inactive). In the case of `CCOc1ccccc1N1CCN(C(=O)c2ccc3[nH]c(C)c(C)c3c2)CC1` it was -57.3% (inactive); in that of `COc1ccc(S(=O)(=O)n2nc(C)c(S(=O)(=O)N3CCOCC3)c2C)cc1`, -29.6% (inactive). In the case of `CCn1c(CNC(=O)c2cc(OC)c(OC)c(OC)c2)cc2cc(C)ccc21` it was 89.3% (active); in that of `Cc1cc(C(=O)OCC(=O)Nc2ccccc2Cl)c(C)o1`, -11.3% (inactive); in that of `C/C(=C/C(=O)N1CCN(C)CC1)C(=O)O`, -1.95% (inactive). In the case of `CCOc1ccc(-c2noc(CCC(=O)NC3CCCC3)n2)cc1OC` it was 4.53% (inactive); in that of `COc1ccc(NS(=O)(=O)c2ccc(N3CCN(CCO)CC3)c([N+](=O)[O-])c2)cc1`, 17.4% (inactive); in that of `O=C1CSC(c2cccc(F)c2)N1c1ccccc1F` (stereo not drawn), -28.1% (inactive). As for `Cc1nc2c(OCc3ccc(Cl)cc3)cccn2c1N(C)Cc1cccs1`, the inhibition of corepressor binding is -14.4% (inactive).

Consider `Cc1ccsc1CNn1cnnc1SCc1ccccc1F`, for which the inhibition of corepressor binding was 1.17% (inactive).

On to `CC(=O)c1ccc(NC(=O)C2CCCN2S(=O)(=O)c2cccs2)cc1` (stereo not drawn), for which the inhibition of corepressor binding was -7.87% (inactive). In the case of `Cc1oc2c(F)c(F)c(F)c(F)c2c1S(=O)(=O)Nc1cccc(C(F)(F)F)c1` it was 110% (active); in that of `CCCc1cc(=O)n2[nH]c(C)c(-c3ccc(Cl)cc3)c2n1`, 43.4% (inactive); in that of `O=C(Nn1cnc2ccccc2c1=O)c1ccc([N+](=O)[O-])cc1Cl`, -16.8% (inactive). In the case of `COc1cccc(NS(=O)(=O)c2ccc(-c3coc(C)n3)cc2)c1` it was 50.6% (inactive); in that of `O=C1C=C(c2cccc(Cl)c2)C[C@@H](c2ccc(F)cc2)C1`, -24.8% (inactive); in that of `Cc1ccc(C)c(NC(=O)CN(C)C(=O)c2ccc3ncsc3c2)c1`, -19.7% (inactive). In the case of `Cc1ccc(NS(=O)(=O)c2ccc(-c3coc(C)n3)cc2)c(C)c1` it was 73.5% (active); in that of `O=C(Nc1ccc(Br)cc1)c1cc(S(=O)(=O)Nc2ccccn2)ccc1Cl`, 0.47% (inactive). In the case of `COc1cc(NC(=O)c2ccccc2NS(=O)(=O)c2ccc(Cl)s2)cc(OC)c1`, the inhibition of corepressor binding is 97.8% (active). As to `COc1ccc(-c2ccc(C(=O)NC(C)C)c3occc23)c(C)c1`, the inhibition of corepressor binding was 15.3% (inactive).

Consider `CN(C)c1ccc(NC(=S)N(CCc2ccccc2)C2CC(=O)N(c3c(Cl)cccc3Cl)C2=O)cc1` (stereo not drawn), for which the inhibition of corepressor binding was 0.55% (inactive). In the case of `COc1ccc(NC(=O)/C(Cl)=C(/Cl)S(=O)Cc2ccc(C)cc2)cn1` (stereo not drawn) it was 84.1% (active).
